Test results from PubChem BioAssay (NCI).
About 79,000 compounds went through this panel and 15% of them were active in at least one assay; those are over-represented in the sample as a whole. Unmarked numbers belong to inactive results. The source made the active and inactive calls. No stated cut-off is given here; in the data, active means growth inhibition above about 70%; inactive means the rest.

experiment: NCI Yeast Anticancer Drug Screen. Data for the sgs1 mgt1 strain (AID 161);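 further: 0% = growth of cultures given vehicle only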; settings: S. cerevisiae sgs1 mgt1 strain, at 5.0 µM (retest, dose inferred, filed as 0.5), stronger effect = higher value
Summary of the method: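 This yeast growth screen uses a strain with defined DNA-repair lesions; compound-treated growth is compared with vehicle-treated growth.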

In order of falling growth inhibition:
1. COc1cc2c(cc1[N+](=O)[O-])C(=O)C(Br)(Br)CCC2  49%
2. COc1ccc(-c2cn(-c3ccc(I)cc3)c3ncnc(N)c23)cc1  39%
3. CC1(C)C(=O)OC(n2cc(F)c(=O)[nH]c2=O)C1=O (centres undefined)  36%
4. O=c1ssc2ncccc12  31%
5. CC(C)C1=CCC2C(=C1)CCC1C(C)(C(=O)O)CCCC21C (centres undefined) (tested in a mixture with another compound)  31%
6. OC1CCCc2c1cc1ccc3cccc4ccc2c1c34 (centres undefined)  29%
7. S=C(N/N=C/c1ccccn1)Nc1ccc(Cl)cc1  27%
8. Cc1ccc(S(=O)(=O)Oc2cc(Cl)c(Cl)cc2Cl)cc1  23%
9. COc1ccccc1N=NC(C(=O)c1ccccc1)C(=O)c1ccccc1  22%
10. CC(=O)ON1C(=O)c2cccc3cccc(c23)C1=O  22%
11. COc1cc2c(c(OC)c1OC)-c1c(cc3c(c1OC)OCO3)CC(C)C(C)(O)C2OC(=O)c1ccccc1 (centres undefined)  19%
12. CNC1C(OC2C(OC3C(O)C(O)C(N=C(N)N)C(O)C3N=C(N)N)OC(C)C2(O)CO)OC(CO)C(O)C1O (centres undefined)  19%
13. O=C(c1ccc(Cl)cc1Cl)C(Cl)Cl  13%
14. OCC1OC(OCC(O)C(O)C(O)C(/C=N/Nc2ccccc2)=N/Nc2ccccc2)C(O)C(O)C1O (centres undefined)  7%
15. COc1ccc2ccc3ccccc3c2c1C=O  7%
16. CC(=O)[O][Bi]([c]1ccccc1)[c]1ccccc1  6%
17. COc1cc(/C=C2\CCc3ccccc3C2=O)cc(OC)c1OC  5%
18. CCN(CC)CC[n+]1ccc2c(C)c3[nH]c4ccc(O)cc4c3c(C)c2c1  4%
19. CC[n+]1ccc2c(C)c3[nH]c4ccc(O)cc4c3c(C)c2c1  4%
20. CC(O)C(O)C(O)C(/C=N\Nc1ccccc1)=N/Nc1ccccc1 (centres undefined)  3%
21. COc1cc(CC2CC(c3ccc4c(c3)OCO4)OC2=O)cc(OC)c1OC (centres undefined)  2%
22. CCCCN(CCCC)CCSc1ccc(Cl)cc1  2%
23. CC[C@@]1(O)C(=O)OCc2c1cc1n(c2=O)Cc2cc3c(N)cccc3nc2-1  1%
24. O=C1C2C(C(=O)N1c1ccc(OCc3ccccc3)cc1)C1c3ccccc3C2C2CCCCN21 (centres undefined)  1%
25. c1ccc2c(c1)Oc1cccc3cccc-2c13  0%
26. Oc1ccc2ccccc2c1C(c1ccc(Cl)cc1)c1c(O)ccc2ccccc12  -2%
27. O=[n+]1c2ccc(Cl)cc2n([O-])c2ccc(Cl)cc21  -4%
28. O=[N+]([O-])CC(SCc1ccccc1)c1ccc2c(c1)OCO2 (centres undefined)  -4%
29. N#CN=Nc1cc(Cl)c(N=NC#N)cc1Cl  -5%
30. COC1C=COC2(C)Oc3c(C)c(O)c4c(c3C2=O)/C(=N/C2CCC(O)OC2C)C=C(NC(=O)/C(C)=C\C(=O)C2CC2C(O)C(C)C(O)C(C)C(OC(C)=O)C1C)C4=O (centres undefined)  -6%
31. CCOC(=O)C(NC(=O)c1ccccc1)(N1CCN(c2cc3c(cc2F)c(=O)c(C(=O)O)cn3C2CC2)CC1)C(F)(F)F (centres undefined)  -6%
32. NNC(=O)CCc1ccc2ccc3ccccc3c2c1  -6%
33. COc1ccc(/C=C2\SC(=S)N(/C=C/c3nc4ccccc4[nH]c3=O)C2=O)cc1OC  -7%
34. C/C(=N\O)C1CC2C=C(C#N)C1N(Cc1ccccc1)C2 (centres undefined)  -10%
35. CC/C(=C(\c1ccccc1)c1ccc(OCCN(C)C)cc1)c1ccccc1  -12%
36. CCOP(=O)(OCC)C(Cc1ccccc1)N=C(c1ccccc1)c1ccccc1 (centres undefined)  -14%
37. COc1ccc(N=C2C(=O)Nc3ccc(Br)cc32)cc1  -15%
38. Cn1c(=O)c2ccccc2c2ccccc21  -64%

With `CCC(C)COC(=O)c1ccc(N=Cc2ccc(C=Nc3ccc(C(=O)OCC(C)CC)cc3)cc2)cc1` (centres undefined) the growth inhibition was 98% (active).
